According to the supplement of paper PMC4466140:

B1: unnamed (peptide)
chain: NVLRKILEIPLHSFS

Molecular target: AgAbp1
Experiment: SPOT peptide array binding signal intensity (averaged, normalized) (arbitrary units (background-subtracted, floor 0; scale differs between SH3 domains)); higher = stronger binding of the SH3 domain to the peptide
Procedure, shortened: (§1)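 Detection of bound protein relied on anti-GST antibody, an HRP anti-mouse secondary and luminol, with imaging and quantification in Genespotter. The bound protein was GST-fused SH3 domains from four yeast species, incubated at 10 μg/ml overnight at 4°C in TBS-based blocking buffer on cellulose membranes carrying synthetic 15-mer peptides with cysteines replaced by serines. Binding signal is normalized, background-subtracted spot intensity averaged over replicates, in arbitrary units that differ between domains.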

| Binder | SPOT peptide array binding signal intensity |
| --- | --- |
| B1 | 4 |

Molecular target: AgBbc1
Experiment: as above
Procedure, shortened: as §1

| Binder | SPOT peptide array binding signal intensity |
| --- | --- |
| B1 | ≤ 0 |

Molecular target: AgBem1-D1
Experiment: as above
Procedure, shortened: as §1

| Binder | SPOT peptide array binding signal intensity |
| --- | --- |
| B1 | ≤ 0 |

Molecular target: AgBzz1-D1
Experiment: as above
Procedure, shortened: as §1

| Binder | SPOT peptide array binding signal intensity |
| --- | --- |
| B1 | 5.5 |

Molecular target: AgBzz1-D2
Experiment: as above
Procedure, shortened: as §1

| Binder | SPOT peptide array binding signal intensity |
| --- | --- |
| B1 | 24.5 |

Molecular target: AgCyk3
Experiment: as above
Procedure, shortened: as §1

| Binder | SPOT peptide array binding signal intensity |
| --- | --- |
| B1 | ≤ 0 |

Molecular target: AgFus1
Experiment: as above
Procedure, shortened: as §1

| Binder | SPOT peptide array binding signal intensity |
| --- | --- |
| B1 | 29.5 |

Molecular target: AgHof1
Experiment: as above
Procedure, shortened: as §1

| Binder | SPOT peptide array binding signal intensity |
| --- | --- |
| B1 | ≤ 0 |

Molecular target: AgHse1
Experiment: as above
Procedure, shortened: as §1

| Binder | SPOT peptide array binding signal intensity |
| --- | --- |
| B1 | 2570 |

Molecular target: AgLsb1
Experiment: as above
Procedure, shortened: as §1

| Binder | SPOT peptide array binding signal intensity |
| --- | --- |
| B1 | 2 |

Molecular target: AgLsb4
Experiment: as above
Procedure, shortened: as §1

| Binder | SPOT peptide array binding signal intensity |
| --- | --- |
| B1 | 16 |

Molecular target: AgMyo5
Experiment: as above
Procedure, shortened: as §1

| Binder | SPOT peptide array binding signal intensity |
| --- | --- |
| B1 | ≤ 0 |

Molecular target: AgNbp2
Experiment: as above
Procedure, shortened: as §1

| Binder | SPOT peptide array binding signal intensity |
| --- | --- |
| B1 | ≤ 0 |

Molecular target: AgRvs167
Experiment: as above
Procedure, shortened: as §1

| Binder | SPOT peptide array binding signal intensity |
| --- | --- |
| B1 | 1 |

Molecular target: AgSho1
Experiment: as above
Procedure, shortened: as §1

| Binder | SPOT peptide array binding signal intensity |
| --- | --- |
| B1 | ≤ 0 |

Molecular target: AgSla1-D1-D2
Experiment: as above
Procedure, shortened: as §1

| Binder | SPOT peptide array binding signal intensity |
| --- | --- |
| B1 | ≤ 0 |

Molecular target: AgSla1-D3
Experiment: as above
Procedure, shortened: as §1

| Binder | SPOT peptide array binding signal intensity |
| --- | --- |
| B1 | 2 |

Molecular target: CaAbp1-D1
Experiment: as above
Procedure, shortened: as §1

| Binder | SPOT peptide array binding signal intensity |
| --- | --- |
| B1 | ≤ 0 |

Molecular target: CaAbp1-D2
Experiment: as above
Procedure, shortened: as §1

| Binder | SPOT peptide array binding signal intensity |
| --- | --- |
| B1 | ≤ 0 |

Molecular target: CaBbc1
Experiment: as above
Procedure, shortened: as §1

| Binder | SPOT peptide array binding signal intensity |
| --- | --- |
| B1 | ≤ 0 |

Molecular target: CaBem1-D1
Experiment: as above
Procedure, shortened: as §1

| Binder | SPOT peptide array binding signal intensity |
| --- | --- |
| B1 | ≤ 0 |

Molecular target: CaBzz1-D1
Experiment: as above
Procedure, shortened: as §1

| Binder | SPOT peptide array binding signal intensity |
| --- | --- |
| B1 | ≤ 0 |

Molecular target: CaBzz1-D2
Experiment: as above
Procedure, shortened: as §1

| Binder | SPOT peptide array binding signal intensity |
| --- | --- |
| B1 | ≤ 0 |

Molecular target: CaCyk3
Experiment: as above
Procedure, shortened: as §1

| Binder | SPOT peptide array binding signal intensity |
| --- | --- |
| B1 | ≤ 0 |

Molecular target: CaFus1
Experiment: as above
Procedure, shortened: as §1

| Binder | SPOT peptide array binding signal intensity |
| --- | --- |
| B1 | 1150 |

Molecular target: CaHof1
Experiment: as above
Procedure, shortened: as §1

| Binder | SPOT peptide array binding signal intensity |
| --- | --- |
| B1 | ≤ 0 |

Molecular target: CaHse1
Experiment: as above
Procedure, shortened: as §1

| Binder | SPOT peptide array binding signal intensity |
| --- | --- |
| B1 | 7 |

Molecular target: CaLsb1
Experiment: as above
Procedure, shortened: as §1

| Binder | SPOT peptide array binding signal intensity |
| --- | --- |
| B1 | 6 |

Molecular target: CaLsb4
Experiment: as above
Procedure, shortened: as §1

| Binder | SPOT peptide array binding signal intensity |
| --- | --- |
| B1 | ≤ 0 |

Molecular target: CaMyo5
Experiment: as above
Procedure, shortened: as §1

| Binder | SPOT peptide array binding signal intensity |
| --- | --- |
| B1 | ≤ 0 |

Molecular target: CaNbp2
Experiment: as above
Procedure, shortened: as §1

| Binder | SPOT peptide array binding signal intensity |
| --- | --- |
| B1 | 94.5 |

Molecular target: CaRvs167
Experiment: as above
Procedure, shortened: as §1

| Binder | SPOT peptide array binding signal intensity |
| --- | --- |
| B1 | ≤ 0 |

Molecular target: CaRvs167-3
Experiment: as above
Procedure, shortened: as §1

| Binder | SPOT peptide array binding signal intensity |
| --- | --- |
| B1 | 7.25 |

Molecular target: CaSho1
Experiment: as above
Procedure, shortened: as §1

| Binder | SPOT peptide array binding signal intensity |
| --- | --- |
| B1 | 75 |

Molecular target: CaSla1-D1-D2
Experiment: as above
Procedure, shortened: as §1

| Binder | SPOT peptide array binding signal intensity |
| --- | --- |
| B1 | ≤ 0 |

Molecular target: CaSla1-D3
Experiment: as above
Procedure, shortened: as §1

| Binder | SPOT peptide array binding signal intensity |
| --- | --- |
| B1 | ≤ 0 |

Molecular target: ScAbp1
Experiment: as above
Procedure, shortened: as §1

| Binder | SPOT peptide array binding signal intensity |
| --- | --- |
| B1 | 2 |

Molecular target: ScBbc1
Experiment: as above
Procedure, shortened: as §1

| Binder | SPOT peptide array binding signal intensity |
| --- | --- |
| B1 | ≤ 0 |

Molecular target: ScBem1-D1
Experiment: as above
Procedure, shortened: as §1

| Binder | SPOT peptide array binding signal intensity |
| --- | --- |
| B1 | ≤ 0 |

Molecular target: ScBzz1-D1
Experiment: as above
Procedure, shortened: as §1

| Binder | SPOT peptide array binding signal intensity |
| --- | --- |
| B1 | 12 |

Molecular target: ScBzz1-D2
Experiment: as above
Procedure, shortened: as §1

| Binder | SPOT peptide array binding signal intensity |
| --- | --- |
| B1 | 26 |

Molecular target: ScCyk3
Experiment: as above
Procedure, shortened: as §1

| Binder | SPOT peptide array binding signal intensity |
| --- | --- |
| B1 | 31 |

Molecular target: ScFus1
Experiment: as above
Procedure, shortened: as §1

| Binder | SPOT peptide array binding signal intensity |
| --- | --- |
| B1 | 123 |

Molecular target: ScHof1
Experiment: as above
Procedure, shortened: as §1

| Binder | SPOT peptide array binding signal intensity |
| --- | --- |
| B1 | ≤ 0 |

Molecular target: ScHse1
Experiment: as above
Procedure, shortened: as §1

| Binder | SPOT peptide array binding signal intensity |
| --- | --- |
| B1 | 1780 |

Molecular target: ScLsb1
Experiment: as above
Procedure, shortened: as §1

| Binder | SPOT peptide array binding signal intensity |
| --- | --- |
| B1 | 59.8 |

Molecular target: ScLsb2
Experiment: as above
Procedure, shortened: as §1

| Binder | SPOT peptide array binding signal intensity |
| --- | --- |
| B1 | ≤ 0 |

Molecular target: ScLsb3
Experiment: as above
Procedure, shortened: as §1

| Binder | SPOT peptide array binding signal intensity |
| --- | --- |
| B1 | ≤ 0 |

Molecular target: ScLsb4
Experiment: as above
Procedure, shortened: as §1

| Binder | SPOT peptide array binding signal intensity |
| --- | --- |
| B1 | ≤ 0 |

Molecular target: ScMyo3
Experiment: as above
Procedure, shortened: as §1

| Binder | SPOT peptide array binding signal intensity |
| --- | --- |
| B1 | 0.75 |

Molecular target: ScMyo5
Experiment: as above
Procedure, shortened: as §1

| Binder | SPOT peptide array binding signal intensity |
| --- | --- |
| B1 | ≤ 0 |

Molecular target: ScNbp2
Experiment: as above
Procedure, shortened: as §1

| Binder | SPOT peptide array binding signal intensity |
| --- | --- |
| B1 | 9.5 |

Molecular target: ScPex13
Experiment: as above
Procedure, shortened: as §1

| Binder | SPOT peptide array binding signal intensity |
| --- | --- |
| B1 | ≤ 0 |

Molecular target: ScRvs167
Experiment: as above
Procedure, shortened: as §1

| Binder | SPOT peptide array binding signal intensity |
| --- | --- |
| B1 | 0.833 |

Molecular target: ScSho1
Experiment: as above
Procedure, shortened: as §1

| Binder | SPOT peptide array binding signal intensity |
| --- | --- |
| B1 | 120 |

Molecular target: ScSla1-D1-D2
Experiment: as above
Procedure, shortened: as §1

| Binder | SPOT peptide array binding signal intensity |
| --- | --- |
| B1 | ≤ 0 |

Molecular target: ScSla1-D3
Experiment: as above
Procedure, shortened: as §1

| Binder | SPOT peptide array binding signal intensity |
| --- | --- |
| B1 | ≤ 0 |

Molecular target: SpAbp1-D1
Experiment: as above
Procedure, shortened: as §1

| Binder | SPOT peptide array binding signal intensity |
| --- | --- |
| B1 | ≤ 0 |

Molecular target: SpBbc1
Experiment: as above
Procedure, shortened: as §1

| Binder | SPOT peptide array binding signal intensity |
| --- | --- |
| B1 | 38 |

Molecular target: SpBzz1-D1
Experiment: as above
Procedure, shortened: as §1

| Binder | SPOT peptide array binding signal intensity |
| --- | --- |
| B1 | ≤ 0 |

Molecular target: SpBzz1-D2
Experiment: as above
Procedure, shortened: as §1

| Binder | SPOT peptide array binding signal intensity |
| --- | --- |
| B1 | ≤ 0 |

Molecular target: SpCyk3
Experiment: as above
Procedure, shortened: as §1

| Binder | SPOT peptide array binding signal intensity |
| --- | --- |
| B1 | 0.5 |

Molecular target: SpHof1
Experiment: as above
Procedure, shortened: as §1

| Binder | SPOT peptide array binding signal intensity |
| --- | --- |
| B1 | 2 |

Molecular target: SpHof1-2
Experiment: as above
Procedure, shortened: as §1

| Binder | SPOT peptide array binding signal intensity |
| --- | --- |
| B1 | ≤ 0 |

Molecular target: SpHof1-3
Experiment: as above
Procedure, shortened: as §1

| Binder | SPOT peptide array binding signal intensity |
| --- | --- |
| B1 | 591 |

Molecular target: SpHse1
Experiment: as above
Procedure, shortened: as §1

| Binder | SPOT peptide array binding signal intensity |
| --- | --- |
| B1 | 2430 |

Molecular target: SpLsb1
Experiment: as above
Procedure, shortened: as §1

| Binder | SPOT peptide array binding signal intensity |
| --- | --- |
| B1 | ≤ 0 |

Molecular target: SpLsb4
Experiment: as above
Procedure, shortened: as §1

| Binder | SPOT peptide array binding signal intensity |
| --- | --- |
| B1 | ≤ 0 |

Molecular target: SpMyo1
Experiment: as above
Procedure, shortened: as §1

| Binder | SPOT peptide array binding signal intensity |
| --- | --- |
| B1 | ≤ 0 |

Molecular target: SpNbp2
Experiment: as above
Procedure, shortened: as §1

| Binder | SPOT peptide array binding signal intensity |
| --- | --- |
| B1 | 32.5 |

Molecular target: SpPex13
Experiment: as above
Procedure, shortened: as §1

| Binder | SPOT peptide array binding signal intensity |
| --- | --- |
| B1 | 2 |

Molecular target: SpRvs167
Experiment: as above
Procedure, shortened: as §1

| Binder | SPOT peptide array binding signal intensity |
| --- | --- |
| B1 | ≤ 0 |

Molecular target: SpSla1-D1-D2
Experiment: as above
Procedure, shortened: as §1

| Binder | SPOT peptide array binding signal intensity |
| --- | --- |
| B1 | ≤ 0 |

Molecular target: SpSla1-D3
Experiment: as above
Procedure, shortened: as §1

| Binder | SPOT peptide array binding signal intensity |
| --- | --- |
| B1 | ≤ 0 |
